“And” between values parts separate entries of the source, which are not always exact repeats. Equal entries are not always repeated. Results filed as inconclusive are left out. Some compounds were tested as several samples or in several runs, with calls that do not always agree. The source made the active and inactive calls. How the source made its calls, unless noted: active means hit-call score of the fitted dose curve at least 0.9, where 1 is the maximum; inactive means score below 0.9.

Read-out in test [1]: E-selectin (Homo sapiens) (UniProt P16581)
Put plainly: BSK_IMphg_ESelectin: BioMAP Diversity Plus: IMphg Assay for Eselectin Biomarker Activity (AID 2284291). To be noted: primary human endothelial cells with macrophages. The procedure, abridged: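 Analysed against DMSO baseline in the positive fitting direction, this endpoint is an ELISA read of E-selectin. It comes from human venular endothelial cells co-cultured with macrophages, sampled 24 h post-dose.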

Test [2] is described as follows: BSK_IMphg_SRB: Viability Assessment in the BioMAP Diversity Plus: IMphg Assay (AID 2284292).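 Further: measured one day after compound addition.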 To be noted: primary human endothelial cells with macrophages. A digest of the protocol:
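SRB viability endpoint: cultures of human endothelial cells plus macrophages fixed with 10% TCA, stained with 0.1% SRB, read at 560 nm 24 h post-dosing. Only gain-of-signal fitted, relative to DMSO.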

Read-out in test [3]: Macrophage colony-stimulating factor (MCSF), CSF1 (gene 1435)
Kind of test: BSK_IMphg_MCSF: BioMAP Diversity Plus: IMphg Assay for Macrophage colony-stimulating factor (MCSF) Biomarker Activity (AID 2284293). As to conditions: primary human endothelial cells with macrophages. A digest of the protocol: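 M-CSF was measured by ELISA in human venular endothelial cell/macrophage co-cultures dosed for 24 hours. Sulforhodamine B staining of parallel cultures assessed cytotoxicity; data fitted against DMSO baseline.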

Read-out in test [4]: Interleukin-10 (IL10), IL10 (gene 3586)
Put plainly: BSK_IMphg_IL10: BioMAP Diversity Plus: IMphg Assay for Interleukin-10 (IL10) Biomarker Activity (AID 2284294). As to conditions: primary human endothelial cells with macrophages. A digest of the protocol: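 IL-10 read by ELISA after 24 h chemical exposure of primary human venular endothelial cell/macrophage cocultures, with DMSO as baseline. Parallel SRB staining (560 nm) gauged overt cytotoxicity.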

Test [5] can be described thus: BSK_IMphg_SRB.Mphg: Macrophage Viability Assessment in the BioMAP Diversity Plus: IMphg Assay (AID 2284295). As to conditions: primary human endothelial cells with macrophages. The procedure, abridged: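 Cytotoxicity read-out: parallel cultures fixed with 10% TCA, stained with 0.1% sulforhodamine B, read at 560 nm. System combines venular endothelium and macrophages; sampled 24 h post-dosing, fitted positively relative to DMSO control.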

Read-out in test [6]: Thrombomodulin, THBD (gene 7056)
Kind of test: BSK_LPS_Thrombomodulin: BioMAP Diversity Plus: LPS Assay for Thrombomodulin Biomarker Activity (AID 2284296). As to conditions: primary human HUVEC with PBMC. A digest of the protocol:
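Thrombomodulin on the surface of LPS-activated endothelial/PBMC co-cultures was quantified by ELISA at 24 hours post-dosing, with DMSO as baseline. Parallel SRB total-protein staining flagged overt cytotoxicity.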

Read-out in test [7]: CD69, CD69 (gene 969)
Kind of test: BSK_LPS_CD69: BioMAP Diversity Plus: LPS Assay for CD69 Biomarker Activity (AID 2284303). To be noted: primary human HUVEC with PBMC. A digest of the protocol: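 CD69 surface levels were read by ELISA after 24 h chemical treatment of an LPS-stimulated HUVEC plus PBMC co-culture; positive-direction fit against DMSO vehicle.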

In test [8] the test system is IYD (gene 389434). Kind of test: CCTE_GLTED_hIYD: CCTE's human Iodotyrosine Deiodinase (xIYD) Inhibition Assay, Great Lakes Toxicology and Ecology Division (GLTED) Lab (AID 2284317; active means hit-call score of the fitted dose curve at least 0.9, where 1 is the maximum). The method, then: CCTE_GLTED_hIYD is a cell-free, single-readout assay that uses human iodotyrosine deiodinase (hIYD) enzyme produced with baculovirus-insect cell system. The assay is based on iodide release measured by the Sandell-Kolthoff method and is run in 96-well plate format with assay plates run in triplicate (n=3) with measurements taken at 3 hours after chemical dosing. Platewise-normalization was used based on positive control (3-Nitro-L-tyrosine, MNT) and negative/solvent controls (DMSO, NaOH).CCTE_GLTED_hIYD is the assay component measured from the CCTE_GLTED_hIYD assay. It measures substrate involved in regulation of catalytic activity using spectrophotometry. The assay measures the deiodination activity of human IYD on the substrate monoiodotyrosine (MIT). After 3h incubation of substrate, enzyme, and test chemical, the components are applied to a 96-well Dowex column. Free iodide is not retained by the column and is separated from interfering assay components. The free iodide is measured by the Sandell-Kolthoff reaction in which the rate of reduction of cerium (Ce+4 to Ce+3) by arsenic (As+3 to As+5) is increased by the presence of iodide. This is observed as the loss of yellow color in the reaction and the quantified by the change in absorbance at 420 nm. The change in reaction rate is proportional to the amount of iodide present.Data from the assay component CCTE_GLTED_hIYD was analyzed at the assay endpoint CCTE_GLTED_hIYD in the positive analysis fitting direction relative to DMSO as the negative control and baseline of activity. Using a type of enzyme reporter, loss-of-signal activity can be used to understand iodotyrosine deiodinase activity. To generalize the intended target to other relatable targets, this assay endpoint is annotated to the 'dehalogenase' intended target family, where the subfamily is 'iodotyrosine deiodinase'.
Human thyroxine binding globulin (TBG) assay, developed at Great Lakes Toxicology and Ecology Division (GLTED) within the EPA's Center for Computational Toxicology and Exposure (CCTE), is designed to test the chemicals' ability to displace T4 from the TBG protein. The method used was largely based on Montano et al. (2012). This work describes the utilization of ANSA fluorescence when bound to the protein to approximate binding affinity of chemicals through a reduction of fluorescence when ANSA is displaced. This assay was conducted in 96-well plates with an incubation at 4C for 2 hours in a final volume of 200 uL. Final assay conditions included 0.0625 uM TBG, 0.6 uM ANSA, and 0.5% DMSO in 0.1 M phosphate buffer, pH=7.5.

Test [9] can be described thus: CCTE_Mundy_HCI_iCellGluta_NOG_NeuriteLength: CCTE's Neurite Outgrowth Assay in iCellGluta cells for Neurite Length, Mundy Lab (AID 2284318; active means hit-call score of the fitted dose curve at least 0.9, where 1 is the maximum). The procedure, abridged: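 Automated high-content imaging of betaIII-tubulin (Alexa Fluor-488) and Hoechst-stained cells gave neurite length, normalized to the DMSO baseline.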

Chain of E-selectin (Homo sapiens) (P16581 whole entry, looked up): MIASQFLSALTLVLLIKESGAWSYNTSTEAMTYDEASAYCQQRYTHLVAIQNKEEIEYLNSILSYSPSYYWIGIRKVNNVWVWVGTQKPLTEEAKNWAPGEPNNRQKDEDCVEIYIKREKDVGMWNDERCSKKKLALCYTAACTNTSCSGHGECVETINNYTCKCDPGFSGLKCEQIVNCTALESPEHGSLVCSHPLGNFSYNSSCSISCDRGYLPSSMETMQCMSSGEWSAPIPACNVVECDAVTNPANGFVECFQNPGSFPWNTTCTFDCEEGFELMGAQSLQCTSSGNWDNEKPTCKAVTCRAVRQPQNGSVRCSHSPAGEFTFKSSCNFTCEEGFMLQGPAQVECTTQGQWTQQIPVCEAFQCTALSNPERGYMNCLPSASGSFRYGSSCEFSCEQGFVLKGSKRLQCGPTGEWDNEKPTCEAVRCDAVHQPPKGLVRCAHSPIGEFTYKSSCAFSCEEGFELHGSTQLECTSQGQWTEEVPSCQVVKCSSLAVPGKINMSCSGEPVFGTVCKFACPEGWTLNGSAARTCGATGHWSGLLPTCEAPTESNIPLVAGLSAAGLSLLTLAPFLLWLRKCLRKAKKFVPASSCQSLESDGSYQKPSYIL

Regarding `C=CC(=O)OCC(F)(F)C(F)(F)C(F)(F)C(F)(F)C(F)(F)C(F)(F)C(F)(F)C(F)F`, the outcome in test [1], in [2], in [3], in test [4], in test [5] and in test [6] was inactive. Further, the result in test [7] was inactive. For the same compound, the AC50 was 7.9 µM (active) in [5], 26.9 µM (active) in test [6] and 23.2 µM (active) in test [7].

In the case of `O=S(=O)(Cl)C(F)(F)C(F)(F)C(F)(F)C(F)(F)C(F)(F)C(F)(F)C(F)(F)C(F)(F)F`, the result in test [1], in test [2], in [3], in test [4], in test [5] and in test [6] was inactive. Besides, the result in test [7] was inactive. The AC50 was 54.1 µM (active) in [4] and 100 µM (active) in [8].

Take `FC(F)(F)C(F)(F)C(F)(F)C(F)(F)C(F)(F)C(F)(F)CC[Si](Cl)(Cl)Cl`: the outcome in test [1], in test [2], in test [3], in test [4], in test [5] and in [6] was inactive. Further, the result in [7] was inactive. In addition, the half-maximal activity concentration (AC50) in test [5] was 0.0514 µM (active).

With `C[Si](Cl)(Cl)CCC(F)(F)C(F)(F)C(F)(F)C(F)(F)C(F)(F)C(F)(F)F`, the result in [1], in test [2], in test [3], in [4], in [5] and in [6] was inactive. Also, the result in [7] was inactive.

On to `O=C(O)C(F)(F)C(F)(F)C(F)(F)C(F)(F)C(F)(F)C(F)(F)C(F)F`, for which the outcome in test [1], in test [2], in test [3], in [4], in test [5] and in [6] was inactive. The outcome in test [7] was inactive.

As for `O=S(=O)(OCC(F)(F)F)C(F)(F)C(F)(F)C(F)(F)C(F)(F)F`, the outcome in [1], in test [2], in test [3], in test [4], in [5] and in [6] was inactive. Moreover, the AC50 in [7] is 30 µM (active) and 890 nM (active).

Take `NC(=O)C(F)(F)C(F)(F)C(F)(F)F`: the outcome in test [1], in [2], in [3], in test [4], in test [5] and in test [6] was inactive. The result in test [7] was inactive.

In the case of `NC(=O)C(F)(F)C(F)(F)C(F)(F)C(F)(F)C(F)(F)C(F)(F)C(F)(F)F`, the result in test [1], in test [2], in test [3], in [4], in test [5] and in [6] was inactive. Besides, the result in test [7] and in [9] was inactive.

As for `CO[Si](C)(CCC(F)(F)C(F)(F)C(F)(F)C(F)(F)C(F)(F)C(F)(F)F)OC`, the outcome in test [1], in [2], in test [3], in test [4], in [5] and in [6] was inactive. Moreover, the outcome in [7] was inactive.

Regarding `CCCCCCCCCCCCCC[P+](CCCC)(CCCC)CCCC`, the AC50 in test [8] was 97.6 µM (active).

`OCCCCC(F)(F)C(F)(F)C(F)(F)C(F)(F)F`: the outcome in [1], in test [2], in [3], in [4], in test [5] and in [6] was inactive. Besides, the outcome in test [7] and in test [9] was inactive.

Regarding `OCCCC(F)(F)C(F)(F)C(F)(F)C(F)(F)C(F)(F)C(F)(F)C(F)(F)C(F)(F)F`, the AC50 in test [1] was 14.3 µM (active) and 11.4 µM (active); in [2], 47.2 µM (active) and 31 µM (active); in [3], 44.4 µM (active) and 42.1 µM (active); in [4], 40.8 µM (active) and 32.2 µM (active); in [5] it was 16.7 µM (active) and 30 µM (active); in test [6], 52.8 µM (active) and 52.3 µM (active). In addition, the AC50 in test [7] was 22.1 µM (active) and 43.1 µM (active). Further, the compound was called inactive in test [9].

For the compound `O=C(Cl)C(F)(F)C(F)(F)C(F)(F)C(F)(F)C(F)(F)C(F)(F)C(F)(F)F`, the result in test [1], in test [2], in test [3], in [4], in test [5] and in [6] was inactive. Also, in [7], the outcome was inactive.

As for `O=C(F)C1(F)C(F)(F)C(F)(F)C(F)(F)C(F)(F)C1(F)F`, the result in test [1], in test [2], in test [3], in test [4], in [5] and in test [6] was inactive. In addition, the outcome in test [7] and in [9] was inactive.

As for `C=C(C)C(=O)OCC(F)(F)C(F)(F)C(F)(F)C(F)F`, the result in test [1], in test [2], in test [3], in test [4], in test [5] and in [6] was inactive. Also, the outcome in test [7] was inactive.

As to `O=C(O)CCC(F)(F)C(F)(F)C(F)(F)F`, the result in test [1], in test [2], in [3], in test [4], in test [5] and in test [6] was inactive. Besides, the outcome in [7] and in [9] was inactive.

For `CCCCCCCCCCCCC[N+](C)(C)Cc1ccccc1`, the AC50 in test [8] is 70.8 µM (active).

In the case of `NCC(F)(F)C(F)(F)C(F)(F)C(F)(F)C(F)(F)C(F)(F)C(F)(F)C(F)(F)F`, the outcome in test [1], in [2], in [3], in test [4], in [5] and in test [6] was inactive. Moreover, the outcome in test [7] was inactive.

On to `OC(O)C(F)(F)C(F)(F)F`, for which the result in [1], in test [2], in [3], in [4], in [5] and in test [6] was inactive. Moreover, in test [7], the outcome was inactive.

In the case of `NC(O)(C(F)(F)F)C(F)(F)F`, the result in [1], in [2], in test [3], in test [4], in test [5] and in test [6] was inactive. Further, the result in [7] and in test [9] was inactive. Besides, in test [7], the AC50 is 1.45 µM (active).

As for `OCC(O)CC(F)(F)C(F)(F)C(F)(F)C(F)(F)C(F)(F)C(F)(F)C(F)(F)C(F)(F)F` (stereo not given), the result in [1], in test [2], in test [3], in test [4], in test [5] and in test [6] was inactive. Moreover, in test [7], the outcome was inactive.

As for `NC(=O)C(F)(F)C(F)(F)C(F)(F)C(F)F`, the outcome in test [1], in test [2], in test [3], in test [4], in test [5] and in test [6] was inactive. For the same compound, in test [7], the outcome was inactive.

On to `CCN=C1C=CC(=C(c2ccc(N(CC)CC)cc2)c2ccc(N(CC)CC)cc2)c2ccccc21`, for which, in [6], the result was inactive. In [7], the AC50 is 1.16 µM (active) and 1.01 µM (active).

In the case of `CCCCCCCC/C=C\CCCCCCCC(=O)OCC(O)CO` (stereo not given), in [8], the AC50 is 68.1 µM (active).

For the compound `OCC(O)CC(F)(F)C(F)(F)C(F)(F)C(F)(F)F` (stereo not given), the result in [1], in test [2], in [3], in test [4], in test [5] and in test [6] was inactive. Also, the outcome in [7] was inactive. Also, in [7], the AC50 was 0.22 µM (active).

`CCCCCCCC/C=C\CCCCCCCC(=O)N(C)CC(=O)O`: the AC50 in [8] is 58.2 µM (active).

For `C=CC(=O)OCCC(F)(F)C(F)(F)C(F)(F)C(F)(F)F`, the result in test [1], in test [2], in [3], in test [4], in test [5] and in [6] was inactive. Moreover, in test [7], the result was inactive.

Take `CCCCCCCCn1sc(Cl)c(Cl)c1=O`: in test [8], the AC50 is 100 µM (active).

The values are drawn from PubChem BioAssay (EPA / NIEHS).
